Mito fusion act: qHTS Assay for Small Molecule Inhibitors of Mitochondrial Division or Activators of Mitochondrial Fusion | AID 485298, 2010 | S. cerevisiae fusion-defective mutant growth rescue, CellTiterGlo 48 h | 320,000 tested, 0.23% active | Potency, µM (highest dose often 46.1 µM), inactives show at the top dose growth rescue (activation), most hits filed as activators; further: % of control where 0% means no effect; nearly all actives have a fitted effect of over 45% in size
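Read-out: ATP-based luminescence (CellTiterGlo, 10 min ambient) reporting growth of fusion-defective ts yeast after 48 hours at 37C on glycerol/ethanol YPEG medium in the presence of compound.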
Abeta rescue: qHTS for compounds that reverse cellular toxicity of Amyloid beta (A-beta) peptide in yeast: Primary Screen; yeast expressing A-beta42, growth rescue, OD600, 48 h; response scale: 0% DMSO, 100% iron-clioquinol control; Potency, µM (highest dose often 46.1 µM), hits mostly activators; 410,000 tested, 0.063% active; further: nearly all actives have a fitted effect of over 55% in size
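Growth rescue measured by 600 nm absorbance after 48 h yeast culture at 30 C with compound. Values normalized between DMSO and an equimolar ferric chloride plus clioquinol control.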
aSyn yeast inh: qHTS of alpha-syn Inhibitors; Yeast expressing alpha-synuclein, growth rescue, BacTiter-Glo, 24 h; AID 652106, 2013; 370,000 tested, 0.14% active; Potency, µM (top dose mostly 46.1 µM), inactives show at the top dose growth rescue (activation), most hits filed as activators; further: % of control where 0% means no effect; nearly all actives have a fitted effect of over 65% in size
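Readout is rescue of growth in alpha-synuclein-expressing yeast, so inhibitors of toxicity appear as activators. Growth after 24 hr at 30 deg C in galactose medium is quantified by luminescence.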
FUS yeast rescue: qHTS for Suppressors of FUS Proteinopathy: Primary screen using FUS-linked yeast assay; Potency, µM (doses to about 76.6 µM), hits mostly activators; 390,000 tested, 0.24% active; S. cerevisiae FUS-expressing, growth rescue, OD600, 24 h;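 further: plate controls were DMSO vehicle for no effect and reference control for full effect; nearly all actives have a fitted effect of over 55% in size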
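Galactose (2%) drives FUS expression in yeast precultured in raffinose; seeding density OD 0.005. Test compounds incubated 24hr at 30C and 99% humidity before absorbance at 600 nm was measured.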
TDP-43 yeast inh: qHTS of TDP-43 Inhibitors; Potency, µM (top dose mostly 46.1 µM), inactives show at the top dose growth rescue (activation), actives largely listed as activators; 410,000 tested, 1.8% active; TDP-43 expressing yeast growth rescue, BacTiter-Glo, 24 h; further: % of control where 0% means no effect; nearly all actives have a fitted effect of over 50% in size
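Growth rescue of TDP-43-toxic yeast measured as ATP luminescence (BacTiter-Glo). Cells grown to mid-log in raffinose, induced in galactose at OD600=0.02, exposed to compound 24 hr at 30 deg C.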
* marks the source's active call; other numbers are inactive results; i = inactive; ? = inconclusive; . = no result given; ! = a repeat was not active; [ ] = another dose, or the depositor's remark. A selection: hits, their analogues and other compounds. The true share with any hit is near 2.2%. The call rests on the fitted dose curve; in most records, active means well fitted curve in the direction sought with a large enough effect; inconclusive means small, poorly fitted or top-dose-only effect, or another doubt; inactive means no such curve, though single readings can be large; an effect the other way counts as inactive or inconclusive. Potency means the concentration at half of the fitted maximal effect.

SMILES	Mito fusion act	Abeta rescue	aSyn yeast inh	FUS yeast rescue	TDP-43 yeast inh
Cc1cc(OCC(=O)N2CCC(c3nc4ccccc4s3)CC2)ccc1Cl	.	i	.	?	?
COC1=C2C[C@H](C)C[C@H](OC)[C@@H](O)[C@@H](C)C=C(C)[C@H](OC(N)=O)[C@@H](OC)C=CC=C(C)C(=O)NC(=CC1=O)C2=O	.	.	26.0%	.	.
CCc1nc(NCc2ccc3c(c2)OCO3)c2oc3ccccc3c2n1	19.0%	i	-11.9%	i	11.2µM*
CC(C)CC(=O)NC(=S)Nc1ccccc1N1CCCC1	-4.2%	7.08µM*	9.5%	i	22.8%
O=S(=O)(c1ccc2ccccc2c1)N1CCN(c2ccc(O)cc2)CC1	.	i	?	i	11.2µM*
COc1ccc(OC)c(CNC(=O)CSc2c3c(nc4cc(Cl)ccc24)CCCC3)c1	.	i	.	i	15.1%
Cc1cccc2c(=O)[nH]c3c(-c4nc(-c5ccc(Cl)cc5)cs4)c(O)cn3c12	.	.	-6.6%	.	.
CC(=O)Nc1ccc(C(=O)N2c3ccccc3N=C(c3ccc4c(c3)OCO4)C2C(=O)NCc2ccccc2)cc1 (stereo not drawn)	.	i	-10.7%	12.6µM*	7.4%
Cc1c(OCC(=O)C(C)(C)C)ccc2c(-c3ccccc3)cc(=O)oc12	-30.1%	?	2.0%	i	25.1µM*
COc1cccc(CN2C(=O)[C@@H]3Cc4c([nH]c5ccccc45)C(C)(C)N3C2=O)c1	.	10µM*	.	?	.
O=C(CSc1ccc(-c2cccs2)nn1)N1CCCCCC1	-18.5%	?	0.2%	.	17.8µM*
COCc1cccc(-c2csc(C(O)c3ccc(F)c(F)c3)n2)c1 (stereo not drawn)	.	i	?	i	20µM*
CCn1cc(C(=O)NCc2ccco2)c(=O)c2cc(S(=O)(=O)N3CCc4ccccc4C3)ccc21	1.1%	i	1.7%	6.31µM*	-13.4%
CCOCc1nnc(NC(=O)c2cc(Cl)ccc2OC)s1	5.8%	i	11.4%	i	12.6µM*
COc1ccccc1N1CCN(C(=O)Nc2cccc(C)c2)CC1	2.3%	i[9.22 µM]	21.8%	i	?
O=C(CCCN1CCC(O)(c2cccc(C(F)(F)F)c2)CC1)c1ccc(F)cc1	23.1µM*!	i	2.4%	i	-7.1%
COc1ccccc1N1CCN(C(=O)c2cc3c(=O)n4ccccc4nc3s2)CC1	-6.2%	i	8.0%	i	20µM*
Cc1ccccc1N(C)C(=O)C1CCCN1S(=O)(=O)c1cccc2cccnc12 (stereo not drawn)	.	.	.	i	.
COc1ccccc1N1CCN(C(=O)c2cccc(Oc3ccccc3)c2)CC1	-34.5%	i	4.6%	i	35.5µM*
CN(C)c1cc(F)c(C=O)cc1F	.	.	-0.2%	.	.
CC(=O)c1nn(-c2ccc(Cl)cc2)cc1C(=O)c1ccccc1	.	i	1.9%	i	-2.3%
CCOc1ccc(NC(=O)N2CCN(S(=O)(=O)c3ccc4c(ccn4C)c3)CC2)cc1	.	i	-0.2%	39.8µM*	-21.3%
Cc1cc(Nc2ncc(Cl)cc2Cl)n(-c2ccccc2)n1	1.0%	i	-27.4%	i	7.08µM*
Fc1cccc(F)c1Cn1ccc2ccc(-c3ccc4ccn(Cc5c(F)cccc5F)c4c3)cc21	.	.	.	i	.
COc1ccc(O)c(-c2cc(-c3ccc(F)cc3)n[nH]2)c1	16.4%	i	-7.5%	i	?
SMILES	Mito fusion act	Abeta rescue	aSyn yeast inh	FUS yeast rescue	TDP-43 yeast inh
CN(C)S(=O)(=O)c1cccc(NC(=O)CSc2nc3ccccc3n2-c2ccccc2)c1	18.4%	i	-1.5%	.	0.0%
Cc1cc(C)c(C)c(S(=O)(=O)N2CCN(c3ncnc4ccccc34)CC2)c1C	17.8µM*	i	5.5%	i	0.2%
Cc1ccc(CSc2ncnc3c2cnn3Cc2ccccc2)cc1C	6.7%	i	-0.6%	i	1µM*
Cc1cc(Cl)ccc1OCC(=O)N1CC(C)CC(C)C1 (stereo not drawn)	4.4%	i	16.5%	i	?
CCCS(=O)(=O)N1CCN(C(=O)c2ccc(-c3ccccc3)cc2)CC1	-8.3%	i	?	i	17.8µM*
CCNC(=O)CC1C(=O)N(c2ccc(F)cc2)C(=O)N1Cc1ccc(OC)c(OC)c1 (stereo not drawn)	.	i	.	i	-5.5%
O=C(CCSc1ccc(Br)cc1)c1ccc(O)cc1	6.9%	i	2.2%	i	11.2µM*
CCCCCCSc1cc(-c2nc3cc(C)ccn3c2NCCCC)ccc1OC	-8.3%	i	-57.4%	28.2µM*!	-91.3%
CCCNC(=O)c1cc2c(c(-c3cccc(-c4ccccc4F)c3)n1)[C@@H](CCO)N(C(=O)CC1CC1)C2	.	i	0.0%	?	14.1µM*
Cc1cccc(OCC(=O)Nc2cc(C)c(O)c(-c3nc4ccccc4o3)c2)c1	.	.	-7.6%	.	.
O=C(c1ccc(N2CCN(C(=O)c3ccc(F)cc3F)CC2)cc1)c1cccc(F)c1	-5.7%	i	9.7%	i	17.8µM*
Clc1ccc(Nc2nc(Nc3ccc(Cl)cc3)nc(N3CCOCC3)n2)cc1	.	.	3.5%	.	.
Cc1ccccc1OCc1nc2ccccc2n1Cc1ccccc1Cl	.	i	.	i	?
COc1ccc(-c2noc(-c3ccc(N4CCC(C)CC4)c([N+](=O)[O-])c3)n2)cc1OC	.	i	.	i	12.6%
CC(C)C(=O)Oc1ccc(CO)cc1[C@H](CCN(C(C)C)C(C)C)c1ccccc1	.	.	.	i	.
Brc1ccccc1-c1nnc(-c2cccnc2)o1	0.9%	i	-0.2%	i	15.8µM*
CC1CC1c1ccc(/C=C(\C#N)C(=O)Nc2ccc(Cl)cc2)o1 (stereo not drawn)	13.2%	i	-15.1%	.	23.7%
O=C1CC(c2cccc(Br)c2)c2cc3c(cc2N1)CCC3 (stereo not drawn)	-12.5%	i	?	i	-5.6%
Cc1cc(C)c2nc(NNC(=O)c3ccc(S(=O)(=O)N4CCCC(C)C4)cc3)sc2c1 (stereo not drawn)	-6.1%	i	26.6%	i	?
COc1ccc(Cc2nc3ccccc3n2Cc2ccccc2C)cc1	.	i	.	i	7.5%
CCC1CCCCN1CCCNC(=O)c1ccc2c(c1)N(Cc1ccccc1F)C(=O)c1ccccc1S2(=O)=O (stereo not drawn)	.	i	.	?	-4.3%
O=C(Nc1ccccc1C(=O)N1CCN(c2cccc(Cl)c2)CC1)C1=CSCCO1	35.5µM*	?	16.6%	i	?
CNc1ccc(C=O)cc1Br	.	.	8.6%	.	.
Cc1ccc(CCNC(=O)c2ccc(Cn3c(=O)c4cccn4c4cccnc43)cc2)cc1	.	i	.	i	21.0%
